Consider eight compounds from PubChem BioAssay (Tox21).

Results filed as inconclusive are left out. The source holds several records for some structures; these can differ, active in one and inactive in another. Activity calls are given as the source filed them. Unless noted, the call rests on the fitted dose curve.

The nature of assay [1]: Nuclear factor erythroid 2-related factor 2/antioxidant responsive element (Nrf2/ARE) small molecule agonists: luciferase reporter gene qHTS assay in human keratinocytes (AID 1919969). Further: nearly all actives have a fitted effect of over 35% in size. Further: potency means the concentration at half of the fitted maximal effect. Background: Reporter assays use an easily measured gene product as a stand-in for the process of interest.
The target of assay [2] is Gonadotropin-releasing hormone receptor (Homo sapiens) (UniProt P30968). Kind of assay: Human gonadotropin-releasing hormone receptor (GnRHR) small molecule agonists, calcium flux assay in GnRHR-HEK293 cells (AID 1920063). Further: nearly all actives have a fitted effect of over 35% in size. Further: potency means the concentration at half of the fitted maximal effect. The method in brief: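 Calcium-dye fluorescence, Ex/Em=480/540, recorded every 1 sec over 3 min after compound addition to GnRHR-HEK293 cells. Cells had been seeded 18 hours earlier and dye-loaded for 1 hour at 37 C. Fifteen concentrations, triplicates.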
A general note: Calcium flux is commonly read through the fluorescence of an indicator in the cells.

Assay [3] has as its target KiSS-1 receptor (Homo sapiens) (UniProt Q969F8). Kind of assay: Human kisspeptin (KISS1R) small molecule agonists, calcium flux assay in KISS1R-HEK293 cells (AID 1920064; active means well fitted activation curve with a large enough effect in the repeat runs; further: potency means the concentration at half of the fitted maximal effect). An outline of the steps: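 Calcium flux read-out: kinetic fluorescence at Ex/Em=480/540, 1 s intervals over 3 min, after pin-tool compound addition to dye-loaded KISS1R-HEK293 cells. Fifteen concentrations, triplicates.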

The nature of assay [4]: G protein-coupled receptor (GPCR) small molecule agonists, calcium flux assay: HEK293 wild type cell line counter screen (AID 1920065). Further: potency means the concentration at half of the fitted maximal effect. An outline of the steps: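 Agonist mode; 18 h seeding at 37 C, 1 h dye load at 37 C; compounds pinned from DMSO, ATP as positive control; kinetic fluorescence 480/540 nm, 3 min, 1 s reads; 15 concentrations, triplicate.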
The nature of assay [5]: p53 small molecule agonists, cell-based qHTS assay with human liver microsomes: qHTS cell viability counter screen (AID 1963579). Further: nearly all actives have a fitted effect of over 45% in size. Further: potency means the concentration at half of the fitted maximal effect. The method in brief:
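Tox21 library compounds, delivered from DMSO stocks, were tested on p53RE-bla cells together with 0.5 mg/mL human liver microsomes and 0.5 mg/mL NADPH (final) over 16 h at 37 C; CellTiter-Glo luminescence served as the cytotoxicity measure.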
(In qHTS, concentration-response curves come from the screen itself.)

Assay [6] in a line: p53 small molecule agonists, cell-based qHTS assay with rat liver microsomes: qHTS cell viability counter screen (AID 1963580). Further: nearly all actives have a fitted effect of over 45% in size. Further: potency means the concentration at half of the fitted maximal effect. An outline of the steps: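 Cytotoxicity counter screen: intracellular ATP measured by CellTiter-Glo luminescence in the same wells as the beta-lactamase reporter read, on HCT-116 p53RE-bla cells exposed 16 h at 37 C to compounds with rat liver microsomes and NADPH, each 0.5 mg/mL final.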

For assay [7], the target named is 5-hydroxytryptamine receptor 2A (Homo sapiens) (UniProt P28223). Put plainly: 5-hydroxytryptamine receptor 2A (HTR2A) small molecule antagonists, cell-based qHTS assay (AID 1963586). Further: nearly all actives have a fitted effect of over 45% in size. An outline of the steps: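 CHO cells stably expressing human HTR2A were plated for 18 h at 37 C, then loaded with calcium dye for 1 h. Compounds were preincubated 5 min at room temperature before DOI (4 nM solution) was added. Kinetic fluorescence was read for 3 min.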

For assay [8], the target named is Muscarinic acetylcholine receptor M1 (Homo sapiens) (UniProt P11229). Put plainly: Cholinergic receptor muscarinic 1 (CHRM1) small molecule antagonists, cell-based qHTS assay (AID 1963588). Further: nearly all actives have a fitted effect of over 40% in size. An outline of the steps:
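Compounds were tested at 15 concentrations in three independent runs. Dye-loaded CHRM1-CHO cells were exposed 5 min at room temperature before stimulation by acetylcholine added at 50nM. Intracellular calcium was read kinetically on FDSS for 3 min.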

The target is the same in assay [9]. Put plainly: Cholinergic receptor muscarinic 1 (CHRM1) small molecule agonists, cell-based qHTS assay (AID 1963589). Further: nearly all actives have a fitted effect of over 35% in size. Further: potency means the concentration at half of the fitted maximal effect. The method in brief:
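Calcium flux read-out: kinetic fluorescence at 1 sec intervals after pin-tool compound addition to dye-loaded CHRM1-CHO cells (human M1). Agonist mode; 15 concentrations tested in triplicate independent runs.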

In assay [10] the target is Beta-2 adrenergic receptor (Homo sapiens) (UniProt P07550). Put plainly: Adrenergic beta2 receptor (ADRB2) small molecule antagonists, cell-based qHTS assay (AID 1963592). Further: nearly all actives have a fitted effect of over 50% in size. Further: potency means the concentration at half of the fitted maximal effect. The method in brief:
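Assay format: CHO-ADRB2 cells, 18-20hr seeding at 37C/5% CO2, then compound plus 1nM isoproterenol agonist mix for 0.5hr RT. Homogeneous time-resolved fluorescence cAMP detection after 1hr, expressed as 665/615 nm ratio.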

For assay [11], the target named is D(2) dopamine receptor (Homo sapiens) (UniProt P14416). Kind of assay: Dopamine D2 receptor (DRD2) small molecule agonists, cell-based qHTS assay (AID 1963594). Further: nearly all actives have a fitted effect of over 35% in size. The method in brief:
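HEK293 cells stably expressing human DRD2, pre-treated with PDE inhibitor Ro20-1724 (0.1 mM final) and compound 10 min at room temperature, then stimulated with NKH477 (200nM […]) for 30 min. cAMP read by HTRF (665/620 nm).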

Assay [12] shares this target. Put plainly: Dopamine D2 receptor (DRD2) small molecule antagonists, cell-based qHTS assay (AID 1963595; active means well fitted inhibition curve with a large enough effect in the signal ratio in the repeat runs, with a control signal flat; the % refers to the signal ratio; further: potency means the concentration at half of the fitted maximal effect). The method in brief: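 Readout: HTRF cAMP, cAMP-d2 competing with cellular cAMP for anti-cAMP cryptate, read after 1 h. Cells: DRD2-HEK293. Conditions: 0.1 mM Ro20-1724, 12 nM quinpirole, 200 nM NKH477, 30 min RT.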
Assay [13] has as its target 5-hydroxytryptamine receptor 2A (Homo sapiens) (UniProt P28223). Kind of assay: 5-hydroxytryptamine receptor 2A (HTR2A) small molecule agonists, cell-based qHTS assay (AID 1963587). Further: nearly all actives have a fitted effect of over 30% in size. An outline of the steps:
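CHO cells stably expressing human HTR2A, plated 18 h, loaded with calcium dye 1 h at 37 C. Agonist mode: compounds added and intracellular calcium fluorescence recorded kinetically for 2 min at 1 sec intervals.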

The nature of assay [14]: cAMP Responsive Elements (CRE) small molecule agonists, cell-based qHTS assay (AID 1963590). The method in brief:
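Beta-lactamase reporter readout: LiveBLAzer B/G FRET substrate, 2 h at room temperature, added after 3 h compound treatment of CRE-bla HEK 293T cells at 37 C/5% CO2.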

Assay [15] is described as follows: p53 small molecule agonists, cell-based qHTS assay: qHTS cell viability counter screen (AID 1963581). Further: nearly all actives have a fitted effect of over 45% in size. The method in brief: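 Cytotoxicity read-out: ATP-based luminescence (CellTiter-Glo, 30 min RT) measured in the same wells as the p53 reporter assay, HCT-116 p53RE-bla cells, 16 h compound exposure at 37 C.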
In assay [16] the target is Beta-2 adrenergic receptor (Homo sapiens) (UniProt P07550). Put plainly: Adrenergic beta2 receptor (ADRB2) small molecule agonists, cell-based qHTS assay (AID 1963593).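 Further: CHO cells stably overexpressing human ADRB2.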 An outline of the steps: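 CHO cells stably over-expressing ADRB2 were plated overnight at 37C, then dosed with compounds plus a stimulation mix containing 100uM IBMX and 25uM Ro-20-1724 for 0.5hr at room temperature. cAMP was measured by HTRF competition, 1hr.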

Assay [17] is described as follows: cAMP Responsive Elements (CRE) small molecule antagonists, cell-based qHTS assay (AID 1963591; active means well fitted inhibition curve with a large enough effect in the signal ratio in the repeat runs, not every such curve was filed as active; the % refers to the signal ratio). The method in brief:
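HEK293T CRE-bla; 18 h preincubation; compound pin-transfer; NKH477 0.25 uM final, 3 h, 37 C; LiveBLAzer FRET substrate 2 h RT.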

Chain of 5-hydroxytryptamine receptor 2A (Homo sapiens) (P28223 whole entry, looked up): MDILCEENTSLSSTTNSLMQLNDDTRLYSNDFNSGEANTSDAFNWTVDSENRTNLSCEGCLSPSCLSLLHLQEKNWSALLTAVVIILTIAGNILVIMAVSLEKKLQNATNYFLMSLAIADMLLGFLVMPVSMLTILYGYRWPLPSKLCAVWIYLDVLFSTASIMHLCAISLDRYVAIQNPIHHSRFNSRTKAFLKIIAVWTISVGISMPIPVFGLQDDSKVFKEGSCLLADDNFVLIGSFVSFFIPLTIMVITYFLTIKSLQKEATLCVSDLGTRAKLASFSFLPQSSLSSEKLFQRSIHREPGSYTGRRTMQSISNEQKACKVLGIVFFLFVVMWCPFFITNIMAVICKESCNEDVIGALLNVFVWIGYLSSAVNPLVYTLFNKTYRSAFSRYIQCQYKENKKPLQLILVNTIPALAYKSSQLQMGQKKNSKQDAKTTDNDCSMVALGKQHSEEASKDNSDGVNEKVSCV
Chain of Gonadotropin-releasing hormone receptor (Homo sapiens) (P30968 whole entry, looked up): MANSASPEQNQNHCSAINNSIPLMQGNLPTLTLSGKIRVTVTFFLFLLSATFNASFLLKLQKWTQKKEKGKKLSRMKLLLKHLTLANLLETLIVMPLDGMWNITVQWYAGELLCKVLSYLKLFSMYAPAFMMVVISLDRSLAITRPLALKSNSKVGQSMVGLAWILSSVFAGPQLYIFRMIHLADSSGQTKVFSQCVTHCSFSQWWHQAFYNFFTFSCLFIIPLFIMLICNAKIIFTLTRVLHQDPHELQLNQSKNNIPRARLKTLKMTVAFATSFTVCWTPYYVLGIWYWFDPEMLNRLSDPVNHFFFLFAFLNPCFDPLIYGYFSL
Chain of KiSS-1 receptor (Homo sapiens) (Q969F8 whole entry, looked up): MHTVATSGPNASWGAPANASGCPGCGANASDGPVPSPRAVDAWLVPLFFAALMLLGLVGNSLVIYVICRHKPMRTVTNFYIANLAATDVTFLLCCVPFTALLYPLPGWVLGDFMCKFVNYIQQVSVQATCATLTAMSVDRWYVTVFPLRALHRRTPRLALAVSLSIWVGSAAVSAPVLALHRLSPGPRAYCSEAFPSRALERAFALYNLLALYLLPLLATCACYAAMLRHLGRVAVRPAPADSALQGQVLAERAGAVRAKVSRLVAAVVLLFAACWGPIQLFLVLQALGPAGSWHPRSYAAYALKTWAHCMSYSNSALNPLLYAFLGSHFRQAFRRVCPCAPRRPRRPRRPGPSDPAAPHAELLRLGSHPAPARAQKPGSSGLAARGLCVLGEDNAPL
Chain of Beta-2 adrenergic receptor (Homo sapiens) (P07550 whole entry, looked up): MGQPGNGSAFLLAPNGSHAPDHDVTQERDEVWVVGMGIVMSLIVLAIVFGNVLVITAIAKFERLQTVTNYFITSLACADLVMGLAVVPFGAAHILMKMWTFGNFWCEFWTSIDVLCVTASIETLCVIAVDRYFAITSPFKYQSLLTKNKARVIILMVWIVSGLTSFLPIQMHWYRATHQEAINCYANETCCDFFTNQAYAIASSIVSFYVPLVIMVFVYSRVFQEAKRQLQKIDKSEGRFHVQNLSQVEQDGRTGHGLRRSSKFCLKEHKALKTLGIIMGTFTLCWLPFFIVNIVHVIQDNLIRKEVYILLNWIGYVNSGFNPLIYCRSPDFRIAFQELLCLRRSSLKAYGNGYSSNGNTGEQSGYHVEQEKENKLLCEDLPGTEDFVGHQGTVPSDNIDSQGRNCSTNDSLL
Chain of D(2) dopamine receptor (Homo sapiens) (P14416 whole entry, looked up): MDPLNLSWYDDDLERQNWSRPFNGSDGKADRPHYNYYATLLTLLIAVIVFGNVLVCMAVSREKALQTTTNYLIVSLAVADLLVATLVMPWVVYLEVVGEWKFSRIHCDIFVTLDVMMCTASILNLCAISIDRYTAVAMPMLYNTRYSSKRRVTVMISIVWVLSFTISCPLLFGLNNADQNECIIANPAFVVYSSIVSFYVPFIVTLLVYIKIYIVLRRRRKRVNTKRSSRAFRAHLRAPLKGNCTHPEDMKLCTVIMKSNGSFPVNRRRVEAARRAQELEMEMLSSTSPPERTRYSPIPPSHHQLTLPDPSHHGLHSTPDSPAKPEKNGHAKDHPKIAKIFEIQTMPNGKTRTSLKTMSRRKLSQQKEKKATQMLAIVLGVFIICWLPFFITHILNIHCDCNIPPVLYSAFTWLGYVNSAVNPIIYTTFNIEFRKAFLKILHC
Chain of Muscarinic acetylcholine receptor M1 (Homo sapiens) (P11229 whole entry, looked up): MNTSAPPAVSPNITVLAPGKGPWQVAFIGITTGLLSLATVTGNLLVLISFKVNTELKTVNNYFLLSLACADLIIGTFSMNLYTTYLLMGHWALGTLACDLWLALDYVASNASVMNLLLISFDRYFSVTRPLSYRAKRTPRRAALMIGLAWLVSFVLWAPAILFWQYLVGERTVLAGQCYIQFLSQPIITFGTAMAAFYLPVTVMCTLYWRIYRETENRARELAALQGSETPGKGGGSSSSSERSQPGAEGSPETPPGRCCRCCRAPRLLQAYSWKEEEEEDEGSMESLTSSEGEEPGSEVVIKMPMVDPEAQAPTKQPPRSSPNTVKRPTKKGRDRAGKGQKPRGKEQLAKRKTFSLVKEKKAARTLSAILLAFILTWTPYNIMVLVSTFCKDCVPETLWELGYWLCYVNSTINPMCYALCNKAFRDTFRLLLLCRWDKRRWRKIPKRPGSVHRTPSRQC

Take `Nc1ccc2c3c(cccc13)-c1ccccc1-2`: the Potency result in [1], in assay [5], in assay [6], in assay [7], in assay [8] and in assay [10] was “inactive” in each case. Also, the Potency entry in assay [11] and in assay [12] was “inactive” in each case. The Potency is 35.1 µM (active) in assay [2], 55.5 µM (active) in assay [3], 39.3 µM (active) in assay [4] and 49.5 µM (active) in [9].
As to `Cc1cc2nc3ccc(=[N+](C)C)cc-3sc2cc1N`, the Potency was 2.37 µM (active) in assay [1] and 11.2 µM (active) in assay [5]. In addition, the Potency result in [2], in [3], in assay [4], in assay [13], in assay [8] and in assay [9] was “inactive” each time. In addition, the Potency entry in assay [14] was “inactive”.
As for `O=C(Oc1ccccc1)c1cccc(C(=O)Oc2ccccc2)c1`, the Potency in [1] is 1.15 µM (active). For the same compound, the Potency result in assay [2], in assay [3], in assay [4], in assay [5], in assay [6] and in [13] was “inactive” in each case. Moreover, the Potency result in assay [9] and in assay [11] was “inactive” in each case.
Consider `CC(=O)O[C@@]12CO[C@@H]1C[C@H](O)[C@@]1(C)C(=O)[C@H](O)C3=C(C)[C@@H](OC(=O)[C@H](O)[C@@H](NC(=O)OC(C)(C)C)c4ccccc4)C[C@@](O)([C@@H](OC(=O)c4ccccc4)[C@H]21)C3(C)C`, for which the Potency entry in assay [1], in assay [2], in assay [3], in assay [4], in [11] and in assay [12] was “inactive” in each case.
For the compound `Cc1ccc(-c2cc(C(F)(F)F)nn2-c2ccc(S(N)(=O)=O)cc2)cc1`, the Potency result in assay [1], in assay [2], in [3], in assay [4], in [5] and in assay [15] was “inactive” each time. Besides, the Potency entry in assay [16] and in [11] was “inactive” throughout. In addition, the Potency in assay [6] was 36.2 µM (active) and inactive; in assay [10], 60.9 µM (active); in assay [12], 60.9 µM (active) and inactive.
As to `C=CC(C)(C)CC(=O)OC`, the Potency result in assay [1], in [2], in assay [3], in assay [4], in assay [5] and in assay [6] was “inactive” each time. In addition, the Potency result in assay [7], in assay [13], in [9], in [14], in assay [10] and in [11] was “inactive” throughout. Further, in assay [12], the Potency entry was “inactive”.
For the compound `CCC1Nc2cc(Cl)c(S(N)(=O)=O)cc2S(=O)(=O)N1` (stereo not given), the Potency result in [1], in assay [2], in assay [3], in assay [4], in assay [6] and in assay [15] was “inactive” throughout. Besides, the Potency entry in [13], in assay [8], in assay [9], in assay [14], in assay [17] and in assay [16] was “inactive” throughout. The Potency result in assay [11] and in assay [12] was “inactive” throughout.
With `NC(=O)c1ccccc1`, the Potency result in [1], in assay [2], in assay [3], in assay [4], in assay [5] and in [15] was “inactive” in each case. Also, the Potency result in [7], in assay [13], in [8], in assay [9], in assay [14] and in assay [17] was “inactive” in each case. Moreover, the Potency entry in assay [10], in assay [16], in assay [11] and in assay [12] was “inactive” in each case.
